# KCNQ2 enhance: enhances the rat KCNQ2 potassium channel; O88943; CHO-K1 KCNQ2, FluxOR thallium flux fluorescence; active compounds read high; B-score at 10 µM; 310,000 tested, 0.54% active; AID 2239;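 active = fluorescence ratio B-score at least 3 SD of library B-scores, with initial fluorescence B-score within 3 of them, cut at about 5.3 in these data; same plate scores as AID 2156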;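 note: B-score of peak minus minimum over baseline fluorescence ratio after K+ and Tl+ stimulus; positive B-score means potentiation of KCNQ2 with more thallium influx and brighter signal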
# KCNQ2 block: blocks the rat KCNQ2 potassium channel. O88943. CHO-K1 KCNQ2, FluxOR thallium flux, 20 min; active compounds read low. B-score at 10 µM. 310,000 tested, 1.1% active;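 active = fluorescence ratio B-score at most minus 3 library SDs, with starting brightness B-score within 2 library SDs, cut at about -5.5 in these data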
# Kir21 conf inh: confirmation of mouse Kir2.1 potassium channel inhibitors; shares compounds with KCNQ2 enhance; Kir2.1-expressing cells, FluxOR thallium flux fluorescence; active compounds read low; Tl flux remaining, % of negative control (active compounds read low), % at 10 µM; 2,300 tested, 41% active;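 active = Primary-screen hit whose thallium flux fell at least 3 control SD below untreated wells in both duplicates, with normal baseline fluorescence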;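 note: 0% = blank wells without stimulus and 100% = stimulated no-compound controls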
# HEK293 ctr: counter-screen for Kir2.1 inhibitors: effect in parental HEK293 cells. shares compounds with KCNQ2 enhance. FluxOR thallium flux fluorescence; 0% = unstimulated blank wells. FluxOR signal as % of negative control (100 = no effect), % at 10 µM. 2,300 tested, 19% active. AID 2105;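 active = dye signal at least 3 control SD above or below untreated wells in both duplicates, raw fluorescence within 3, either direction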;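 note: percent is based on the flux ratio of peak minus minimum fluorescence over baseline F0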
# CHO-K1 Tl ctr: counter-screen for KCNQ2 potentiators: effect in parental CHO-K1 cells; shares compounds with KCNQ2 enhance; FluxOR thallium flux fluorescence; zero = vehicle mean+3SD, 100% = vehicle-minus-blank window; activity increase over 3SD of controls, % at 10 µM; 1,200 tested, 43% active; AID 2282;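 active = signal rise of at least 3 SD above the untreated control mean, in both duplicate wells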;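 note: counter screen of KCNQ2 potentiator hits so any rise reflects channel-independent effects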
# KCNQ1 pot spec: human KCNQ1 counter-target activity of KCNQ2 potentiators | activation over 3SD threshold, % at 10 µM | 1,200 tested, 28% active | CHO KCNQ1 stable, FluxOR thallium flux fluorescence; beyond 3SD, as % of vehicle-control signal | shares compounds with KCNQ2 enhance;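 active = fluorescence ratio rise of at least 3 SD of vehicle wells above their mean, in both replicate wells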;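 note: 0% = vehicle mean plus 3 SD and 100% = vehicle minus unstimulated blank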
# Target sequence (P51787 whole entry, looked up): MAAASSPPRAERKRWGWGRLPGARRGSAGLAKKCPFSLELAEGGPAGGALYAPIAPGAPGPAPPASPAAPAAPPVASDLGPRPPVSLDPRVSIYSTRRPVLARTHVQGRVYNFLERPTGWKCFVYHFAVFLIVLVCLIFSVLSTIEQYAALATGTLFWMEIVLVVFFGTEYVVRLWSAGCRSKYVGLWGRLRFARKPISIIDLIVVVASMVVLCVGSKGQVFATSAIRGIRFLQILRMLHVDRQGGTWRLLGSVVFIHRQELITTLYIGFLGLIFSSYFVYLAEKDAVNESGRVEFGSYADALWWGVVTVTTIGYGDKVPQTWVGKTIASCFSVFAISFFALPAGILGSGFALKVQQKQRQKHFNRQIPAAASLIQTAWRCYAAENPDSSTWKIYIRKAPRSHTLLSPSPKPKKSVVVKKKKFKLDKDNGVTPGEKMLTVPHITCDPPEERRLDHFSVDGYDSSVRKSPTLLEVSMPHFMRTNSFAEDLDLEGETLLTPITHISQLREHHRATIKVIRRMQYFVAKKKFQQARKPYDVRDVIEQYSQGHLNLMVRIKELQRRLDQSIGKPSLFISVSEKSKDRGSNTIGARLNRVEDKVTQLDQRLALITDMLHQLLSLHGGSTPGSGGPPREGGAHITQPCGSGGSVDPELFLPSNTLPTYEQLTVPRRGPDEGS
# KCNQ2 pot confirm: confirmation of rat KCNQ2 potassium channel potentiators; CHO-KCNQ2 cells, FluxOR thallium flux fluorescence; potentiation, less the hit threshold, % at 10 µM; shares compounds with KCNQ2 enhance; 1,200 tested, 68% active;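 active = fluorescence ratio rising 3 SD or more over the vehicle control mean in both replicates, plus primary screen hit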;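 note: peak minus minimum thallium fluorescence divided by baseline after K/Tl stimulus; 0% = vehicle mean plus 3 SD and 100% = vehicle minus unstimulated blank difference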
# Kir2-1 sel: tests whether KCNQ2 potentiators also affect mouse Kir2.1. shares compounds with KCNQ2 enhance. HEK293 Kir2.1, FluxOR thallium flux fluorescence. activity over 3SD threshold, % at 10 µM. 1,200 tested, 2% active;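 active = fluorescence ratio rise of at least 3 SD above the vehicle-control mean, seen in both replicates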;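 note: 0% = vehicle mean plus 3 SD and 100% = vehicle minus no-stimulus blank window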
# KCNQ2 W236L pot: rat KCNQ2 W236L mutant potentiation by KCNQ2 potentiators | shares compounds with KCNQ2 enhance | AID 2558 | current increase over 3SD of negative controls (%), active compounds read high, % at 25 µM | 940 tested, 10% active | CHO KCNQ2-W236L, automated patch clamp current;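 active = current increase at least 3 SD of the untreated controls above them in both duplicate recordings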
# * marks the source's active call; other numbers are inactive results; i = inactive; . = not tested or not shown. Compounds with a hit are over-represented: about 1.6% of the library has one in this group of screens.
SMILES,KCNQ2 enhance,KCNQ2 block,Kir21 conf inh,HEK293 ctr,others
CCN(CC)c1ccc(CNCc2cccs2)cc1,.,i,.,.,
O=C(NCc1ccccc1)c1cccc(COc2ccc(Cl)cc2)c1,.,i,.,.,
CC1(C)CC(NC(=O)C2CCC(=O)N(Cc3ccccc3F)C2)CC(C)(C)C1 (stereo not given),1.7,i,.,.,
Cc1c(Cl)cccc1Nc1nc(NCCO)c2ccccc2n1,.,i,35%*,i,
CCOc1ccc(N(Cc2ccc(OC)cc2)C(=O)c2ccco2)cc1,.,i,.,.,
Cc1ccccc1C(=O)NCCCNC(=O)c1ccccn1,0.25,i,.,.,
CC(=O)Nc1cccc(N=NN2CCCCC2)c1,.,i,.,.,
Cc1ccccc1NC(=O)c1ccc(Cn2cc([N+](=O)[O-])cn2)o1,0.72,i,.,.,
C=CCn1c(Cc2cccs2)nnc1SC/C=C/c1ccccc1,.,i,31%*,i,
O=C(OCc1ccccn1)c1ccc(COc2ccc3ccccc3c2)o1,5.4*,i,i,i,CHO-K1 Tl ctr=-14;KCNQ1 pot spec=-8;KCNQ2 pot confirm=-19;Kir2-1 sel=-22
O=[N+]([O-])c1ccc(CSC2=NCCS2)cc1,.,i,.,.,
COc1cccc(N2CCN(C(=O)CN(c3cc(C)cc(C)c3)S(=O)(=O)c3c(C)noc3C)CC2)c1,.,i,.,.,
CCc1ccc(OCCCCN(C)Cc2ccccc2)cc1,.,i,26%*,i,
CCOC(=S)NC(=O)c1sc2ccccc2c1Cl,21*,i,i,356%*,CHO-K1 Tl ctr=-2;KCNQ1 pot spec=-6;KCNQ2 pot confirm=62*;Kir2-1 sel=-37;KCNQ2 W236L pot=i
Cc1ccc(-c2ccc(C(=O)NCc3ccccc3)o2)c2ccccc12,.,i,.,.,
CCN(CC)S(=O)(=O)c1ccc(Cl)c(C(=O)OC2CC(C)OC2=O)c1 (stereo not given),.,i,.,.,
Cc1ccc(C(=O)NC(=S)N(C)C2CCCCC2)cc1,5.7*,i,i,212%*,CHO-K1 Tl ctr=-37;KCNQ1 pot spec=18*;KCNQ2 pot confirm=31*;Kir2-1 sel=-20;KCNQ2 W236L pot=i
COc1ccc(/C=C/C(=O)O)cc1S(=O)(=O)N1CCCC1,.,i,.,.,
O=C(Nc1cccc(OCC(=O)N2CCOCC2)c1)c1cccc([N+](=O)[O-])c1,1.2,i,.,.,
CCOc1cc(CNCCO)cc(Br)c1OCc1cccs1,0.12,i,23%*,i,
Cc1nc(N2CCN(Cc3ccc4c(c3)OCO4)CC2)nc2c1C(=O)CC(c1ccco1)C2 (stereo not given),.,i,.,.,
FC(F)(F)c1cnc(Oc2ccccc2-c2nnco2)c(Cl)c1,7.4*,i,i,i,CHO-K1 Tl ctr=-6;KCNQ1 pot spec=-1;KCNQ2 pot confirm=53*;Kir2-1 sel=-33;KCNQ2 W236L pot=i
O=C(Cc1ccc(Cl)c(Cl)c1)NC1CCCCCC1,7.2*,i,i,i,CHO-K1 Tl ctr=-1;KCNQ1 pot spec=0.5*;KCNQ2 pot confirm=0.8*;Kir2-1 sel=-33;KCNQ2 W236L pot=i
CCc1nnc(NC(=O)c2nc(S(=O)(=O)Cc3ccc(C)cc3)ncc2Cl)s1,15*,i,.,.,CHO-K1 Tl ctr=-22;KCNQ1 pot spec=-16;KCNQ2 pot confirm=63*;Kir2-1 sel=-53;KCNQ2 W236L pot=26%*
N#CC/C(N)=N/Nc1nc2ccccc2nc1Cc1ccccc1,.,i,.,.,
SMILES,KCNQ2 enhance,KCNQ2 block,Kir21 conf inh,HEK293 ctr,others
O=C(NCC(=O)c1ccccc1)OCc1ccc([N+](=O)[O-])cc1,.,i,.,.,
COc1cc(OC)c(C2=NOC(C(=O)N3CCCc4ccccc43)C2)cc1Cl (stereo not given),0.18,i,.,.,
CC1Oc2ccccc2N(CC(=O)N2CCCCCC2)C1=O (stereo not given),0.03,i,.,.,
NC(N)=NN=C1CCCCCCCCCCC1,.,i,i,i,
COC(=O)c1ccc(/C=N/NC(=S)NCCN2CCOCC2)cc1,.,i,.,.,
Clc1cccc(CSc2nnc(-c3sccc3-n3cccc3)o2)c1,.,i,.,.,
O=C(N/N=C/c1cccnc1)c1ccc2c(c1)OCCO2,1.5,i,.,.,
OC(CNCc1ccc(F)cc1)(c1ccc(F)cc1)c1ccc(F)cc1,.,i,.,.,
O=C1CC(N2CCC(Cc3ccccc3)CC2)C(=O)N1CCc1ccccc1 (stereo not given),5.7*,i,i,i,CHO-K1 Tl ctr=-6;KCNQ1 pot spec=-28;KCNQ2 pot confirm=7.5*;Kir2-1 sel=-32;KCNQ2 W236L pot=i
CC(C)CC(=O)C1=C(O)C(=O)N(Cc2ccccc2)C1c1ccccc1 (stereo not given),.,i,.,.,
COc1ccc(NC(=O)COc2ccccc2C(=O)NCC(c2ccccc2)N(C)C)cc1Cl (stereo not given),1.2,i,.,.,
O=C(/C=C/c1ccc(-c2ccccc2[N+](=O)[O-])o1)c1ccc(F)cc1,.,i,.,.,
O=c1[nH]c2cc3c(cc2cc1C(c1nnnn1C1CCCC1)N1CCSCC1)OCCO3 (stereo not given),0.87,i,.,.,
COc1cccc(NC(=O)COC(=O)CCCC2=NS(=O)(=O)c3ccccc3N2)c1,1.3,i,.,.,
C/C(=N/O)c1ccc2c(c1)OCCOCCOc1cc(/C(C)=N/O)ccc1OCCOCCO2,0.29,i,.,.,
O=C(Cc1cccc(C(F)(F)F)c1)NCC(c1ccco1)N1CCCCC1 (stereo not given),0.86,i,.,.,
CCc1ccc(CN(C)C(=O)c2cc(COc3ccc(OC)cc3Cl)on2)nc1,.,i,.,.,
CC(C)(C)c1ccc(NC(=O)C2CCCN(c3cnccn3)C2)cc1 (stereo not given),.,i,.,.,
Oc1ccc(Cc2ccc(Cl)cc2)c(O)c1,5.6*,i,i,i,CHO-K1 Tl ctr=106*;KCNQ1 pot spec=-9;KCNQ2 pot confirm=-10;Kir2-1 sel=-48
C=CCn1c(SCc2cccc(C#N)c2)nnc1-c1ccccc1O,0.25,i,52%*,i,
CCCn1c(SCc2ccon2)nc2ccccc2c1=O,0.07,i,.,.,
Cc1cccc(C)c1NC(=O)CN1C(=O)COc2ccccc21,.,i,.,.,
CC1c2ccsc2CCN1S(=O)(=O)c1cccs1 (stereo not given),.,i,57%*,i,
CCS(=O)(=O)c1ccc2oc(SCC(=O)NC(C)C3CC4CCC3C4)nc2c1 (stereo not given),10*,i,i,i,CHO-K1 Tl ctr=-17;KCNQ1 pot spec=-14;KCNQ2 pot confirm=21*;Kir2-1 sel=-37;KCNQ2 W236L pot=i
CC(=O)N1CCN(c2nc(CC(C)C)c3c(c2C#N)CCC3)CC1,.,i,.,.,
